Assay results: PubChem BioAssay AID2284118 (EPA ToxCast)
Active and inactive are the calls of the source. Rule for the calls: active = hit-call score of the fitted dose curve at least 0.9, where 1 is the maximum; inactive = score below 0.9.

Molecular target: human AMPKalpha1 CAMK Kinase, PRKAA1 (gene 5562) (UniProt Q13131)
Experiment: ERF_KP_ENZ_hPRKAA1: Eurofins (ERF) Enzymatic Radiometric [10 uM ATP] KinaseProfiler LeadHunter Assay for human AMPKalpha1 CAMK Kinase
Protocol: ERF_KP_ENZ_hPRKAA1 is a biochemical, single-readout assay that uses extracted gene-proteins in a cell-free assay. Measurements were taken 0.66 hour after chemical dosing in a 96-well plate. See AMPKalpha1 Human CAMK Kinase Enzymatic Radiometric Assay [10 uM ATP], KinaseProfiler.ERF_KP_ENZ_hPRKAA1 is an assay component calculated from the ERF_KP_ENZ_hPRKAA1 assay. It is designed to measure enzyme activity using a type of enzyme reporter as detected by scintillation counting with radiometry technology.Data from the assay component ERF_KP_ENZ_hPRKAA1 was analyzed at the assay endpoint, ERF_KP_ENZ_hPRKAA1, in the positive analysis fitting direction relative to DMSO as the negative control and baseline of activity. Using a type of enzyme reporter, loss-of-signal activity can be used to understand changes in enzymatic activity as they relate to gene PRKAA1. To generalize the intended target to other relatable targets, this assay endpoint is annotated to the kinase intended target family, where the subfamily is serine/threonine kinase.
AMPK (a1, b1, g1) (h) is incubated with 8 mM MOPS pH 7.0, 0.2 mM EDTA, 200 uM AMP, 100 uM […], 10 mM MgAcetate and [gamma-33P]-ATP (specific activity and concentration as required). The reaction is initiated by the addition of the Mg/ATP mix. […]

Sequence of human AMPKalpha1 CAMK Kinase, PRKAA1 (gene 5562) (Q13131 whole entry, looked up): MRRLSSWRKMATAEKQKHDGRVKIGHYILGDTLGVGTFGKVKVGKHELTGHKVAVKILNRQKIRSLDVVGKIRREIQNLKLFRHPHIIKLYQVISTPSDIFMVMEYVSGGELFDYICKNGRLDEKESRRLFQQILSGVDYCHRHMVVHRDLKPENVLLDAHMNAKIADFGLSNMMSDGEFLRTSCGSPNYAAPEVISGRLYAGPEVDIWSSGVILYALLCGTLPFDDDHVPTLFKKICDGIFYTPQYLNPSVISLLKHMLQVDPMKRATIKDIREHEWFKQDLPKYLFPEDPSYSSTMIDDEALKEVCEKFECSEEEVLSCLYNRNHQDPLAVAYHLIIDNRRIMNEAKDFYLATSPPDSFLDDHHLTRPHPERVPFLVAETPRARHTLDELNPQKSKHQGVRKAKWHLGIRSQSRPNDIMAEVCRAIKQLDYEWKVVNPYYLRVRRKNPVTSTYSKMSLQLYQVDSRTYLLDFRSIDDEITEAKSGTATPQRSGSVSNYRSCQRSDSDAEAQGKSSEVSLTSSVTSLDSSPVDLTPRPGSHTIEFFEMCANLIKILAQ

Which AC50 does the source give for O=C(/C=C/c1ccc(O)cc1)CC(=O)/C=C/c1ccc(O)cc1 here?
The AC50 was 0.298 nM (active).
